# From publication PMC7862700, “An all-to-all approach to the identification of sequence-specific readers for epigenetic DNA modifications on cytosine”
# Key:
# Experiment in all cases: DAPPL (digital affinity profiling via proximity ligation, sequencing); 10 mM Tris-HCl pH 7.5, 50 mM NaCl, 1 mM DTT, 4% glycerol, room temperature, 30 min; GST-TFs on glutathione beads, 16-mer random dsDNA library, 0.1% formaldehyde crosslink after washing; high values mean tight binding
# FLI1 = target: T1, FLI1 (Homo sapiens, UniProt Q01543 1-452); conditions: protein: recombinant; tags: N-terminal GST; dsDNA, one strand shown
# T1 sequence: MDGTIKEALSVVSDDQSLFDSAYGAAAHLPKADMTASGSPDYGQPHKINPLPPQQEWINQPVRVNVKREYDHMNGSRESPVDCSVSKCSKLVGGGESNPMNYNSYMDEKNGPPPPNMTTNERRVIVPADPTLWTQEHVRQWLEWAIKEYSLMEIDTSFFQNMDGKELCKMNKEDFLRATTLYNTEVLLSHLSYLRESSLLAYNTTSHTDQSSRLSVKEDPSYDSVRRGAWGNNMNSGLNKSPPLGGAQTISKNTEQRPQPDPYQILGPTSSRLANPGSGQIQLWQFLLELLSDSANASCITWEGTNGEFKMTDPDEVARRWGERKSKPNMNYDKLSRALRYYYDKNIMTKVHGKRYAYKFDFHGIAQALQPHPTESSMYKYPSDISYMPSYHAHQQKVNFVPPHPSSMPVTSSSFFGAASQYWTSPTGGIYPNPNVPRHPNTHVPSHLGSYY
# Procedure, shortened: (§1)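 Human transcription factors carrying a GST fusion were produced in yeast, bound to glutathione beads, tagged with DNA barcodes and pooled together with a tag-only sample. Each pool was held with 200 nmole of a random double-stranded 16-mer DNA library in Tris/NaCl/DTT/glycerol buffer for 30 min at room temperature, then washed, crosslinked in 0.1% formaldehyde, proximity-ligated with BsaI/T4 ligase (1 h, 37 °C), PCR-amplified and sequenced on an Illumina NextSeq500. Binding signal is the read frequency of each hexamer for a given factor divided by its frequency in the tag-only sample.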
# ELK1 = target: T2, ELK1 (Homo sapiens, UniProt P19419 1-428); conditions: protein: recombinant; tags: N-terminal GST; dsDNA, one strand shown
# T2 sequence: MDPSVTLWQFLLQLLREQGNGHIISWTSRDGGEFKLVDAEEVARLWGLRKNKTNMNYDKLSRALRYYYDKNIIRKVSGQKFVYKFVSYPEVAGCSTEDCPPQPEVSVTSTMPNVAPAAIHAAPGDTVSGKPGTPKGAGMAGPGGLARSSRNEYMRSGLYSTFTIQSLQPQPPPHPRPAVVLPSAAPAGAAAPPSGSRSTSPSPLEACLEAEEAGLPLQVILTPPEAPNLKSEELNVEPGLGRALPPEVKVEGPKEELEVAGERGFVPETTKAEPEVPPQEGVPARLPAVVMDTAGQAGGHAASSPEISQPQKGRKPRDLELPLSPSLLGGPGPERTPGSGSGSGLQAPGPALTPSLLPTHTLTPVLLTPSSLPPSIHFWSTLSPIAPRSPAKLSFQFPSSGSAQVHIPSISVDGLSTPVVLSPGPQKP
# Procedure, shortened: as §1
# GABPA = target: T3, GABPA (Homo sapiens, UniProt Q06546 1-454); conditions: protein: recombinant; tags: N-terminal GST; dsDNA, one strand shown
# T3 sequence: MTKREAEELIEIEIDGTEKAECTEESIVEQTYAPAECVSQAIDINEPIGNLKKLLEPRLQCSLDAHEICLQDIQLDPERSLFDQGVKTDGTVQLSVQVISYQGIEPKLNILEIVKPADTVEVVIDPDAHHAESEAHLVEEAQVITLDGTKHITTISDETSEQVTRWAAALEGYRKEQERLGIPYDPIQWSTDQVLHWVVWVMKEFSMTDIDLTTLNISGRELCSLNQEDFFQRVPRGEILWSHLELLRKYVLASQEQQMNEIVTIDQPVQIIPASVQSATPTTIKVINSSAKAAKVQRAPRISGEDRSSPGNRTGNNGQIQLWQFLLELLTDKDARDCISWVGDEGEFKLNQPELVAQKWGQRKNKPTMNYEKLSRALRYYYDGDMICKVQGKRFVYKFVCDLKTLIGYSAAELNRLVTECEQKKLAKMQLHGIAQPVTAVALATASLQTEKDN
# Procedure, shortened: as §1
# ERG = target: T4, ERG (Homo sapiens, UniProt P11308 1-479); conditions: protein: recombinant; tags: N-terminal GST; dsDNA, one strand shown
# T4 sequence: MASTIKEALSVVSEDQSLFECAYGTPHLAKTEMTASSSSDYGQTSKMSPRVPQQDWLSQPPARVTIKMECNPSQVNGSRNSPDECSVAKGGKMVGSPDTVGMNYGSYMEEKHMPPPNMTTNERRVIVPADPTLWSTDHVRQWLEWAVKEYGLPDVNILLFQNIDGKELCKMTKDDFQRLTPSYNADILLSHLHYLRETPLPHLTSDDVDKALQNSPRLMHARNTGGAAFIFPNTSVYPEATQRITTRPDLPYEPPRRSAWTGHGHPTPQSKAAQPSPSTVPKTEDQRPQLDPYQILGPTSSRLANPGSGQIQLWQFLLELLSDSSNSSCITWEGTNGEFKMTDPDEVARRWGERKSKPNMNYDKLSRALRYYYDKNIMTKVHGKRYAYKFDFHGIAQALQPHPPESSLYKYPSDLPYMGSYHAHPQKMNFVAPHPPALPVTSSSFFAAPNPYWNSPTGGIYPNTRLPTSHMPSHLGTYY
# Procedure, shortened: as §1
# ELF1 = ELF1 (Homo sapiens, UniProt P32519 1-619); conditions: protein: recombinant; tags: N-terminal GST; dsDNA, one strand shown
# Procedure, shortened: as §1
# EHF = target: T5, EHF (Homo sapiens, UniProt Q9NZC4 1-300); conditions: protein: recombinant; tags: N-terminal GST; dsDNA, one strand shown
# T5 sequence: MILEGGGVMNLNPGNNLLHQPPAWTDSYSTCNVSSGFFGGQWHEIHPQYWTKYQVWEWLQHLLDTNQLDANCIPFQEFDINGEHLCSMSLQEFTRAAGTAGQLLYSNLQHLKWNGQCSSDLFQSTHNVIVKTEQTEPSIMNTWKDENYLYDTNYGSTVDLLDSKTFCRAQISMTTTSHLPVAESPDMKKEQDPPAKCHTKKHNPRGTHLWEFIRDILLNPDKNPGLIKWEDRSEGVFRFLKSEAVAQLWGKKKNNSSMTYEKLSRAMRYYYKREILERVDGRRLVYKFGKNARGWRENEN
# Procedure, shortened: as §1
# SPI1 = SPI1 (Homo sapiens, UniProt P17947 1-270); conditions: protein: recombinant; tags: N-terminal GST; dsDNA, one strand shown
# Procedure, shortened: as §1
# SPIB = SPIB (Homo sapiens, UniProt Q01892 1-262); conditions: protein: recombinant; tags: N-terminal GST; dsDNA, one strand shown
# Procedure, shortened: as §1
# ELK3 = target: T6, ELK3 (Homo sapiens, UniProt P41970 1-407); conditions: protein: recombinant; tags: N-terminal GST; dsDNA, one strand shown
# T6 sequence: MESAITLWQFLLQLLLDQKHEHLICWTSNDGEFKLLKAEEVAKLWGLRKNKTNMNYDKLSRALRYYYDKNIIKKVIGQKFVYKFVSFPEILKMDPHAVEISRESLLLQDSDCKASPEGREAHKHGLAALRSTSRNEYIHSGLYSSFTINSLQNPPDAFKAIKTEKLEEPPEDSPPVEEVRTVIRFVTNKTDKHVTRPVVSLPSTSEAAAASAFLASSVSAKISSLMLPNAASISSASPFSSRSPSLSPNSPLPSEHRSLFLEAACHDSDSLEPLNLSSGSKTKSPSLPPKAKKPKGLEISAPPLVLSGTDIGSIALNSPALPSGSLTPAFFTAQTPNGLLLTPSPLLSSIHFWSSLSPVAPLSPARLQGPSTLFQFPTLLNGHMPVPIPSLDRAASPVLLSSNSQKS
# Procedure, shortened: as §1
# FEV = target: T7, FEV (Homo sapiens, UniProt Q99581 1-238); conditions: protein: recombinant; tags: N-terminal GST; dsDNA, one strand shown
# T7 sequence: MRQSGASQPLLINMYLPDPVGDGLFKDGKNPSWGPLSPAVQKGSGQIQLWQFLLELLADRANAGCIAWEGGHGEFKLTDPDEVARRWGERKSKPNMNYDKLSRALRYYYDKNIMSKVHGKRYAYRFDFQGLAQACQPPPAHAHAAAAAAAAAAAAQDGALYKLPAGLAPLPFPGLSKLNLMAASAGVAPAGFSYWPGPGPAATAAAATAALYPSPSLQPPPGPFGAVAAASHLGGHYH
# Procedure, shortened: as §1
# ETV5 = ETV5 (Homo sapiens, UniProt P41161 1-510); conditions: protein: recombinant; tags: N-terminal GST; dsDNA, one strand shown
# Procedure, shortened: as §1
# HSF1 = HSF1 (Homo sapiens, UniProt Q00613 1-529); conditions: protein: recombinant; tags: N-terminal GST; chain copies: 3; dsDNA, one strand shown
# Procedure, shortened: as §1
# SPIC = target: T8, SPIC (Homo sapiens, UniProt Q8N5J4 1-248); conditions: protein: recombinant; tags: N-terminal GST; dsDNA, one strand shown
# T8 sequence: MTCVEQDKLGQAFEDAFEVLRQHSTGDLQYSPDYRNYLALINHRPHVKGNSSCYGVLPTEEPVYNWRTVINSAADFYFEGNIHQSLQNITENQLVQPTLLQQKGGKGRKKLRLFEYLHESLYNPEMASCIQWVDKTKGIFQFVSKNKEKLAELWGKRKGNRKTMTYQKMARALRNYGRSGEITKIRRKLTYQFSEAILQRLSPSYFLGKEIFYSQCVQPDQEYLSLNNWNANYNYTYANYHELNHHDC
# Procedure, shortened: as §1
# ELF4 = ELF4 (Homo sapiens, UniProt Q99607 1-663); conditions: protein: recombinant; tags: N-terminal GST; dsDNA, one strand shown
# Procedure, shortened: as §1
# ELK4 = target: T9, ELK4 (Homo sapiens, UniProt P28324-2 1-405); conditions: protein: recombinant; tags: N-terminal GST; dsDNA, one strand shown
# T9 sequence: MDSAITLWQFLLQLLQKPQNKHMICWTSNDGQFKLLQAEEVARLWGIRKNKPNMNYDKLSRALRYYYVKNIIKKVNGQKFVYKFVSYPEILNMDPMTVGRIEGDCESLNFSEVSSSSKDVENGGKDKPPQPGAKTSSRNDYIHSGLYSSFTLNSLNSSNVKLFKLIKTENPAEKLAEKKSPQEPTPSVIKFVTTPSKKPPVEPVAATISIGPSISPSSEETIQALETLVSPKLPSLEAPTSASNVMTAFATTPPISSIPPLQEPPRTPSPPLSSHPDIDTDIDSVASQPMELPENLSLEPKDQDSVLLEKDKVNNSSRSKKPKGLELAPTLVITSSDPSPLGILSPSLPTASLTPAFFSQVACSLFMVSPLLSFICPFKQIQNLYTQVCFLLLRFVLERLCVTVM
# Procedure, shortened: as §1
# ETV2 = target: T10, ETV2 (Homo sapiens, UniProt O00321 1-342); conditions: protein: recombinant; tags: N-terminal GST; dsDNA, one strand shown
# T10 sequence: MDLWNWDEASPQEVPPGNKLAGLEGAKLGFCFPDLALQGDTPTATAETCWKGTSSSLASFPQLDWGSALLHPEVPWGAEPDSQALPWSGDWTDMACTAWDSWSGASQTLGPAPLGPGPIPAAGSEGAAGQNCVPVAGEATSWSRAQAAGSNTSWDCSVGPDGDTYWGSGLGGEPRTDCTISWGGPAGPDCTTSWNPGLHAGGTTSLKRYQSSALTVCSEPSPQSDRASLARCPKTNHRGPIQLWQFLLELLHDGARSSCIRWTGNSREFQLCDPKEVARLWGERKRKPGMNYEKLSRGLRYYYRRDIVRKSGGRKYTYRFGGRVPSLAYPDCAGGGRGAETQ
# Procedure, shortened: as §1
# ELF3 = target: T11, ELF3 (Homo sapiens, UniProt P78545 1-371); conditions: protein: recombinant; tags: N-terminal GST; dsDNA, one strand shown
# T11 sequence: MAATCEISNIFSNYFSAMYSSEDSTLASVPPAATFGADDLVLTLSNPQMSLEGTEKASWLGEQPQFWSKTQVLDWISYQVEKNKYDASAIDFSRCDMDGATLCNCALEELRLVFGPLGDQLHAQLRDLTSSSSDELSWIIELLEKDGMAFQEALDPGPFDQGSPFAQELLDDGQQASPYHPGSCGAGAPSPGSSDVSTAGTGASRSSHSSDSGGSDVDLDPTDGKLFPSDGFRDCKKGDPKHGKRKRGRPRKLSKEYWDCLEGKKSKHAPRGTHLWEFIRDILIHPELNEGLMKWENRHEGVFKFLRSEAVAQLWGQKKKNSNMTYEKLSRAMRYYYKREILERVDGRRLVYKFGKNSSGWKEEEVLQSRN
# Procedure, shortened: as §1
# ETV1 = ETV1 (Homo sapiens, UniProt P50549 1-477); conditions: protein: recombinant; tags: N-terminal GST; dsDNA, one strand shown
# Procedure, shortened: as §1
# Chain of ETV1 (P50549 whole entry): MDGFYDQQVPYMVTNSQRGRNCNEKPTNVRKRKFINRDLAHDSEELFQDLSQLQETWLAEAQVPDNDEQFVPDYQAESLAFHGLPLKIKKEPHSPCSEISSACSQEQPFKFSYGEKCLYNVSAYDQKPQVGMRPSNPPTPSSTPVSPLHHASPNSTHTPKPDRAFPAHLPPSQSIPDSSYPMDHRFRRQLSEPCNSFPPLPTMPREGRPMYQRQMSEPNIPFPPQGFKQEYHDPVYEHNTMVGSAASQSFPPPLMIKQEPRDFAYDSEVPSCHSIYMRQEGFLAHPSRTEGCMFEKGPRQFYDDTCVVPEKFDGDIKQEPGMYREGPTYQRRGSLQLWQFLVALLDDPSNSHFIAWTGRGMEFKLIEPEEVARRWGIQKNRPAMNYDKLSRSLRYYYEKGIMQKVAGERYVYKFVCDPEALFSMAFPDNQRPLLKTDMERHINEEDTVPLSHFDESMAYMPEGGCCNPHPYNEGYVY
# Chain of HSF1 (Q00613 whole entry): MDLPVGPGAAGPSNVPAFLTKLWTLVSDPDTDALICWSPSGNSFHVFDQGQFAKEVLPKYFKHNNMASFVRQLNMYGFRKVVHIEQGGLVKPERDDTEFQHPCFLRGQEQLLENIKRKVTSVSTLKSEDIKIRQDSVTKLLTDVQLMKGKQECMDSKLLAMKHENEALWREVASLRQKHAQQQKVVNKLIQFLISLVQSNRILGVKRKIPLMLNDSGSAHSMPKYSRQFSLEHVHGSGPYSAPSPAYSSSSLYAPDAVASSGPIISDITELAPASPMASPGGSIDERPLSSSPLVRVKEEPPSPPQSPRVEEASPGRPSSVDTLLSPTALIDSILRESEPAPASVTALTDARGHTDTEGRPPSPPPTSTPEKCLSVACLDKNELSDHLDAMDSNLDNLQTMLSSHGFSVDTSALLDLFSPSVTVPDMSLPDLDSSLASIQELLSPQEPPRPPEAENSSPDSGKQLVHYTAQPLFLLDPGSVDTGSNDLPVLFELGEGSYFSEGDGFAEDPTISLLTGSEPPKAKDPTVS
# Chain of SPIB (Q01892 whole entry): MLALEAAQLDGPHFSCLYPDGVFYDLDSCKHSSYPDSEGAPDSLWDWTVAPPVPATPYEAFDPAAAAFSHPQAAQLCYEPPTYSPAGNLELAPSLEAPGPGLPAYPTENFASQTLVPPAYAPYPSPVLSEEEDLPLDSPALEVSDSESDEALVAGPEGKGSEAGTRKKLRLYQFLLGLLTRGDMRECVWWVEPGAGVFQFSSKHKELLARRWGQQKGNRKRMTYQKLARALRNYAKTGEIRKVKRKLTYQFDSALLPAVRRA
# Chain of ELF1 (P32519 whole entry): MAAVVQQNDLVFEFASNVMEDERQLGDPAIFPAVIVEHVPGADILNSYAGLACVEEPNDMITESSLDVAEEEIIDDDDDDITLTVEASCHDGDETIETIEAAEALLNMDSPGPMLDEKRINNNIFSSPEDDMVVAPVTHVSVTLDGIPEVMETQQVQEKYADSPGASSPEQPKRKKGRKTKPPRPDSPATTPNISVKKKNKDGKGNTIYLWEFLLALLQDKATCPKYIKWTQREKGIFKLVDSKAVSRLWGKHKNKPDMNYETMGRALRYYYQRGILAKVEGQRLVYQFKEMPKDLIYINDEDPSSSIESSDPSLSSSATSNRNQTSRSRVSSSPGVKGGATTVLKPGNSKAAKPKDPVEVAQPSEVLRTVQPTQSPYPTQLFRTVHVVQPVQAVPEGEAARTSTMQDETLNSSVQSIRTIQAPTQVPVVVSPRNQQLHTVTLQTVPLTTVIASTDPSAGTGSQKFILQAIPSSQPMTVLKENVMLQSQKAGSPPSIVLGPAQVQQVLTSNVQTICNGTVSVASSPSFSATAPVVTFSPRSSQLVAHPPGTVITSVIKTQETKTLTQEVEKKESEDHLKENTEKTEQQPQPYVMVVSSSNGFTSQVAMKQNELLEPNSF
# Chain of ETV5 (P41161 whole entry): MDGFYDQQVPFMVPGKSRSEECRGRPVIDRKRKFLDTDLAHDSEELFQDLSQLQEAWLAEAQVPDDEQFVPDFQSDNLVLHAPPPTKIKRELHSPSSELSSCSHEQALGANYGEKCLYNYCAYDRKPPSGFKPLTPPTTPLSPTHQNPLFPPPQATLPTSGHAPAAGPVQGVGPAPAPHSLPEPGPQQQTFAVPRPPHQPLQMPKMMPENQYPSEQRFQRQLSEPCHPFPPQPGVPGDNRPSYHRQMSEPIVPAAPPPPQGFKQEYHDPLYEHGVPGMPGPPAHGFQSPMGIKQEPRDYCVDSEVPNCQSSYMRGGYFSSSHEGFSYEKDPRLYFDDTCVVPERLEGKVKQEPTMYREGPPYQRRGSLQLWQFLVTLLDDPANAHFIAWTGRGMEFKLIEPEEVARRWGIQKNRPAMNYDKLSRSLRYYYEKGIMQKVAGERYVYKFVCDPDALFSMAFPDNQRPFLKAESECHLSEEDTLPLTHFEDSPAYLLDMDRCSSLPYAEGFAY
# Chain of ELF4 (Q99607 whole entry): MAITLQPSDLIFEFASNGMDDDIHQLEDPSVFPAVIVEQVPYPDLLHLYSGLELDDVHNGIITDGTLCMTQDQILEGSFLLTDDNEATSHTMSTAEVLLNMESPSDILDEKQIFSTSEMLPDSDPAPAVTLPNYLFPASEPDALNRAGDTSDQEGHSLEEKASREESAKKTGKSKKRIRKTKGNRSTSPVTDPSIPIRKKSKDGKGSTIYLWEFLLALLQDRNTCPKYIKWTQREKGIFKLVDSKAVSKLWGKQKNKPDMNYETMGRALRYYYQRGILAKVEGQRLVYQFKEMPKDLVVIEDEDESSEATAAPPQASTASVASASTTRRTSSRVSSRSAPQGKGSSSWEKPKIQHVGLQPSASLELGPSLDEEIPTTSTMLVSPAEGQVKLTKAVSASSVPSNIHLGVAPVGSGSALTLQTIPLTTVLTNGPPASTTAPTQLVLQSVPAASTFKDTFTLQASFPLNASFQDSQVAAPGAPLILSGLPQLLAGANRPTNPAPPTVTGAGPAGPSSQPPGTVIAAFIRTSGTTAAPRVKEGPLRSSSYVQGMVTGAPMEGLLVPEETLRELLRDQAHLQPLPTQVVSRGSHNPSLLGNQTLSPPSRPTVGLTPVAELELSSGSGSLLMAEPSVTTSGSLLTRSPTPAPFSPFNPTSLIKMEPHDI
sequence,measurement,setting,value
AGGAAA,binding signal,FLI1,"1.32 fold enrichment (6-mer frequency, TF over GST control)"
same,binding signal,ELK1,"1.28 fold enrichment (6-mer frequency, TF over GST control)"
same,binding signal,GABPA,"1.31 fold enrichment (6-mer frequency, TF over GST control)"
same,binding signal,ERG,"1.62 fold enrichment (6-mer frequency, TF over GST control)"
same,binding signal,ELF1,"1.27 fold enrichment (6-mer frequency, TF over GST control)"
same,binding signal,EHF,"1.63 fold enrichment (6-mer frequency, TF over GST control)"
same,binding signal,SPI1,"1.43 fold enrichment (6-mer frequency, TF over GST control)"
same,binding signal,SPIB,"1.49 fold enrichment (6-mer frequency, TF over GST control)"
same,binding signal,ELK3,"1.34 fold enrichment (6-mer frequency, TF over GST control)"
same,binding signal,FEV,"1.5 fold enrichment (6-mer frequency, TF over GST control)"
same,binding signal,ETV5,"1.52 fold enrichment (6-mer frequency, TF over GST control)"
same,binding signal,HSF1,"1.15 fold enrichment (6-mer frequency, TF over GST control)"
same,binding signal,SPIC,"1.42 fold enrichment (6-mer frequency, TF over GST control)"
same,binding signal,ELF4,"1.35 fold enrichment (6-mer frequency, TF over GST control)"
same,binding signal,ELK4,"1.2 fold enrichment (6-mer frequency, TF over GST control)"
same,binding signal,ETV2,"1.41 fold enrichment (6-mer frequency, TF over GST control)"
same,binding signal,ELF3,"1.72 fold enrichment (6-mer frequency, TF over GST control)"
same,binding signal,ETV1,"1.46 fold enrichment (6-mer frequency, TF over GST control)"
